# Many of the other results were omitted from the sample, so the strongest signals are more common in it than they were.
# B1: B1567 (Bifidobacterium sp) (protein)
# chain: MKFTTAKKAVALTGAVAMLVSVAACGSDSGKSSQPAQDSDVKEITVWAWEPSLTQVAKDFEKETGIKVDLKNVGTNTKEYTQLDNAIEAGSGAPDVAQVEYYAVPQYAIKGNLLDITDKTSGYKDFYTPGPWASVQFAGKVYGLPMDSGPMAFFYNKEVFDKAGVDAEQIKTWDQYYDAAKKIHALGDNYYITSDTGDAGFFDSMTWLAGAKPFQTSSDGSEVTVNLTEDKGVKTFTDFWQKLLDEGLLDTKTAGWSEDWFKGMVDGTIASLFTGAWMPANLANSAADGAGKWRVTQMPTADGSTTNSENGGSSLAVLASTKKADAAYQFIEYANHGAGVATRVAGGAFPADKASLEKDSFKNATTVKNADGQDVDYFGGQKYNEVLAQAAENVSSGYQFLPFEVKARTIFGDYFGKSYTGDQKLSDGVAAWQKALQDYGKDQGFTVK
# Columns and labels:
# Assay in all cases: glycan array binding signal (z-score within array); higher = stronger binding
# Details in all cases: glycan notation: IUPAC condensed, linker removed
# [1] = target: Fuc(a1-2)Gal(b1-3)GalNAc(a1-3)[Fuc(a1-2)]Gal(b1-4)Glc
# How it was run: (§1)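 Columns mapping to the same glycan were averaged after glycan names were converted to IUPAC-condensed notation. The data come from 3228 arrays in the Consortium for Functional Glycomics database, limited to those with an available protein sequence. Binding is reported as a within-array Z-score averaged across arrays of one protein sequence and across linkers.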
# [2] = target: Fuc(a1-2)Gal(b1-3)[Fuc(a1-4)]GlcNAc(b1-2)Man(a1-3)[Fuc(a1-2)Gal(b1-3)[Fuc(a1-4)]GlcNAc(b1-2)Man(a1-6)]Man(b1-4)GlcNAc(b1-4)[Fuc(a1-6)]GlcNAc(b1-4)[Fuc(a1-6)]GlcNAc
# How it was run: as §1
# Fuc(a1-2)Gal(b1-4)Glc6S = target: Fuc(a1-2)Gal(b1-4)Glc6S
# How it was run: as §1
# [3] = target: Fuc(a1-2)Gal(b1-4)GlcNAc(b1-3)GalNAc
# How it was run: as §1
# [4] = target: Fuc(a1-2)Gal(b1-4)[Fuc(a1-3)]GlcNAc(b1-3)Gal(b1-4)[Fuc(a1-3)]GlcNAc
# How it was run: as §1
# [5] = target: Fuc(a1-2)[Gal(a1-3)]Gal(b1-3)GlcNAc(b1-3)GalNAc
# How it was run: as §1
# [6] = target: Fuc(a1-2)[GalNAc(a1-3)]Gal(b1-4)GlcNAc(b1-2)Man(a1-3)[Fuc(a1-2)[GalNAc(a1-3)]Gal(b1-4)GlcNAc(b1-2)Man(a1-6)]Man(b1-4)GlcNAc(b1-4)GlcNAc
# How it was run: as §1
# [7] = target: Fuc(a1-3)[Gal(b1-4)]GlcNAc(b1-6)[Gal(b1-3)GlcNAc(b1-3)]Gal(b1-4)Glc
# How it was run: as §1
# Fuc(a1-4)GlcNAc = target: Fuc(a1-4)GlcNAc
# How it was run: as §1
# Gal(a1-3)Gal(b1-3)GlcNAc = target: Gal(a1-3)Gal(b1-3)GlcNAc
# How it was run: as §1
# [8] = target: Gal(a1-4)Gal(b1-4)GlcNAc(b1-2)Man(a1-3)[Gal(a1-4)Gal(b1-4)GlcNAc(b1-2)Man(a1-6)]Man(b1-4)GlcNAc(b1-4)GlcNAc
# How it was run: as §1
# [9] = target: Gal(b1-3)GalNAc(a1-3)[Fuc(a1-2)]Gal(b1-4)Glc
# How it was run: as §1
# Gal(b1-3)GlcNAc(b1-2)Man = target: Gal(b1-3)GlcNAc(b1-2)Man
# How it was run: as §1
# [10] = target: Gal(b1-3)[GlcNAc(b1-6)]GalNAc
# How it was run: as §1
# [11] = target: Gal(b1-3)[Neu5Ac(a2-6)]GlcNAc(b1-4)Gal(b1-4)Glc
# How it was run: as §1
# [12] = target: Gal(b1-4)GalNAc(b1-3)[Fuc(a1-2)]Gal(b1-4)GlcNAc
# How it was run: as §1
# Gal(b1-4)GlcNAc(b1-2)Man = target: Gal(b1-4)GlcNAc(b1-2)Man
# How it was run: as §1
# [13] = target: Gal(b1-4)GlcNAc(b1-2)Man(a1-6)Man(b1-4)GlcNAc(b1-4)GlcNAc
# How it was run: as §1
# [14] = target: Gal(b1-4)GlcNAc(b1-2)[Gal(b1-4)GlcNAc(b1-6)]Man(a1-6)[GlcNAc(b1-4)][Gal(b1-4)GlcNAc(b1-2)Man(a1-3)]Man(b1-4)GlcNAc(b1-4)GlcNAc
# How it was run: as §1
# [15] = target: Gal(b1-4)GlcNAc(b1-3)Gal(b1-4)Glc
# How it was run: as §1
# [16] = target: Gal(b1-4)GlcNAc(b1-3)Gal(b1-4)GlcNAc
# How it was run: as §1
# [17] = target: Gal(b1-4)GlcNAc(b1-3)Gal(b1-4)GlcNAc(b1-3)Gal(b1-4)GlcNAc
# How it was run: as §1
# [18] = target: Gal(b1-4)GlcNAc(b1-3)Gal(b1-4)GlcNAc(b1-3)Gal(b1-4)GlcNAc(b1-2)Man(a1-3)[Gal(b1-4)GlcNAc(b1-3)Gal(b1-4)GlcNAc(b1-3)Gal(b1-4)GlcNAc(b1-2)Man(a1-6)]Man(b1-4)GlcNAc(b1-4)GlcNAc
# How it was run: as §1
# [19] = target: Gal(b1-4)GlcNAc(b1-3)Gal(b1-4)GlcNAc(b1-3)Gal(b1-4)GlcNAc(b1-2)Man(a1-3)[Gal(b1-4)GlcNAc(b1-3)Gal(b1-4)GlcNAc(b1-3)Gal(b1-4)GlcNAc(b1-2)Man(a1-6)]Man(b1-4)GlcNAc(b1-4)[Fuc(a1-6)]GlcNAc
# How it was run: as §1
# [20] = target: Gal(b1-4)GlcNAc(b1-3)Gal(b1-4)GlcNAc(b1-3)Gal(b1-4)GlcNAc(b1-2)[Gal(b1-4)GlcNAc(b1-3)Gal(b1-4)GlcNAc(b1-3)Gal(b1-4)GlcNAc(b1-6)]Man(a1-6)[Gal(b1-4)GlcNAc(b1-3)Gal(b1-4)GlcNAc(b1-3)Gal(b1-4)GlcNAc(b1-2)Man(a1-3)]Man(b1-4)GlcNAc(b1-4)[Fuc(a1-6)]GlcNAc
# How it was run: as §1
# [21] = target: Gal(b1-4)GlcNAc(b1-3)Gal(b1-4)GlcNAc(b1-3)Gal(b1-4)GlcNAc(b1-3)Gal(b1-4)GlcNAc(b1-2)[Gal(b1-4)GlcNAc(b1-3)Gal(b1-4)GlcNAc(b1-3)Gal(b1-4)GlcNAc(b1-3)Gal(b1-4)GlcNAc(b1-6)]Man(a1-6)[Gal(b1-4)GlcNAc(b1-3)Gal(b1-4)GlcNAc(b1-3)Gal(b1-4)GlcNAc(b1-3)Gal(b1-4)GlcNAc(b1-2)Man(a1-3)]Man(b1-4)GlcNAc(b1-4)[Fuc(a1-6)]GlcNAc
# How it was run: as §1
# [22] = target: Gal(b1-4)GlcNAc(b1-3)Gal(b1-4)GlcNAc(b1-3)Gal(b1-4)GlcNAc(b1-3)Gal(b1-4)GlcNAc(b1-3)Gal(b1-4)GlcNAc(b1-3)Gal(b1-4)GlcNAc(b1-2)Man(a1-3)[Gal(b1-4)GlcNAc(b1-3)Gal(b1-4)GlcNAc(b1-3)Gal(b1-4)GlcNAc(b1-3)Gal(b1-4)GlcNAc(b1-3)Gal(b1-4)GlcNAc(b1-3)Gal(b1-4)GlcNAc(b1-2)Man(a1-6)]Man(b1-4)GlcNAc(b1-4)GlcNAc
# How it was run: as §1
# [23] = target: Gal(b1-4)GlcNAc(b1-3)Gal(b1-4)[Fuc(a1-3)]GlcNAc(b1-3)Gal(b1-4)[Fuc(a1-3)]GlcNAc
# How it was run: as §1
# Gal(b1-6)Gal = target: Gal(b1-6)Gal
# How it was run: as §1
# Gal3S(b1-4)Glc = target: Gal3S(b1-4)Glc
# How it was run: as §1
binder,measurement,setting,value
B1,glycan array binding signal (z-score),[1],-0.161
same,glycan array binding signal (z-score),[2],-0.08
same,glycan array binding signal (z-score),Fuc(a1-2)Gal(b1-4)Glc6S,-0.184
same,glycan array binding signal (z-score),[3],-0.127
same,glycan array binding signal (z-score),[4],-0.104
same,glycan array binding signal (z-score),[5],-0.097
same,glycan array binding signal (z-score),[6],0.019
same,glycan array binding signal (z-score),[7],-0.15
same,glycan array binding signal (z-score),Fuc(a1-4)GlcNAc,-0.077
same,glycan array binding signal (z-score),Gal(a1-3)Gal(b1-3)GlcNAc,-0.129
same,glycan array binding signal (z-score),[8],0.067
same,glycan array binding signal (z-score),[9],-0.013
same,glycan array binding signal (z-score),Gal(b1-3)GlcNAc(b1-2)Man,0.008
same,glycan array binding signal (z-score),[10],-0.138
same,glycan array binding signal (z-score),[11],-0.133
same,glycan array binding signal (z-score),[12],-0.08
same,glycan array binding signal (z-score),Gal(b1-4)GlcNAc(b1-2)Man,-0.12
same,glycan array binding signal (z-score),[13],-0.101
same,glycan array binding signal (z-score),[14],-0.145
same,glycan array binding signal (z-score),[15],14.9
same,glycan array binding signal (z-score),[16],0.588
same,glycan array binding signal (z-score),[17],1.4
same,glycan array binding signal (z-score),[18],0.282
same,glycan array binding signal (z-score),[19],0.333
same,glycan array binding signal (z-score),[20],0.271
same,glycan array binding signal (z-score),[21],0.348
same,glycan array binding signal (z-score),[22],1.66
same,glycan array binding signal (z-score),[23],1.8
same,glycan array binding signal (z-score),Gal(b1-6)Gal,11
same,glycan array binding signal (z-score),Gal3S(b1-4)Glc,-0.135

# — the supplement of paper PMC8728848
